Screening results deposited in PubChem by Sanford-Burnham Center for Chemical Genomics.
NLRP3 yeast inh = blocks the NALP3 inflammasome reconstituted in yeast. Yeast reconstituted NLRP3/ASC/caspase-1, beta-gal luminescence, 24 h. inhibition, % at 10 µM. 330,000 compounds, 0.39% hits. AID 2825;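 active means inhibition of 50% or more; inactive means inhibition below 50%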
TIM10 inh = TIM10 yeast growth inhibition; S. cerevisiae TIM10 strain growth, BacTiter-Glo luminescence, 24 h; inhibition, % at 10 µM; 330,000 compounds, 1.4% hits; AID 463195;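 active means inhibition of 40% or more at the single tested concentration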;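 further: wild-type TIM10 isogenic control strain grown at permissive 25 °C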
tim10-1 inh = tim10-1 yeast growth inhibition; inhibition, % at 20 µM; 330,000 compounds, 2.2% hits; S. cerevisiae tim10-1 ts strain growth, BacTiter-Glo, 24 h;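 active means inhibition of at least 40%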;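 further: mutant grown at 25 °C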
tim23-1 inh = inhibits growth of tim23-1 mutant yeast; inhibition, % at 20 µM; S. cerevisiae tim23-1 growth, BacTiter-Glo luminescence, 24 h; 330,000 compounds, 1.3% hits; AID 463212;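 active means growth inhibition of the mutant yeast at or above 50%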;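 further: temperature-sensitive mutant grown at 25 °C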
NALP1 yeast inh = inhibitors of NALP1 inflammasome in yeast. 280,000 compounds, 0.61% hits. inhibition, % at 10 µM. AID 2071. S. cerevisiae NALP1/ASC/caspase-1 growth, X-gal OD620, 72 h; in the data active means inhibition mostly above about 24%, no sharp cut-off; inactive means mostly below about 32%
Of the large screens only hits and unclear results are named; the others gave an inactive call. Hits are enriched below; roughly 4% of the tested compounds scored in any of these assays.

Cc1ccccc1N/C(=N/S(=O)(=O)c1cc(F)ccc1F)c1ccccc1	none
COc1ccc(C(=O)OCCCOC(=O)c2ccc(OC)cc2OC)c(OC)c1	none
O=C1CN=C(Nc2ccccc2Cl)N1c1ccccc1	NALP1 yeast inh 34
CCOC(=O)N1CCN(c2c(NCCCN(CC)CC)c(=O)c2=O)CC1	NALP1 yeast inh 45
NCCCCCc1nnc(SCC(=O)c2ccc(Cl)cc2)o1	none
CCc1nnc(NS(=O)(=O)c2ccc(NC(=O)c3cc(Cl)ccc3Cl)cc2)s1	NALP1 yeast inh 38.8
COc1cccc(OCC(O)CN2CCN(c3ccc(F)cc3)CC2)c1 (centres undefined)	none
CC(NC(=O)CCC1COc2ccccc2O1)c1ccccc1 (centres undefined)	NALP1 yeast inh 42
O=C(NC1CCN(Cc2ccccc2)C1)c1cc(COc2ccc(F)cc2F)on1 (centres undefined)	NALP1 yeast inh 28
COc1ccc(O)c(/C=N/c2nc3ccccc3n2C)c1	NALP1 yeast inh 33
CC(C)C(=O)c1cn(CC(=O)O)c2ccccc12	NALP1 yeast inh 26.1
O=C(Nc1ccc(Cl)cc1)OC(CN1CCCCC1)C(F)(F)F (centres undefined)	NALP1 yeast inh 25
O=C(Cc1ccccc1)Nc1ccc(N2CCCCC2)cc1	none
O=c1c([N+](=O)[O-])c(N2CCCCC2)c2ccccc2n1-c1ccccc1	NALP1 yeast inh 36.4
COc1cccc(OC)c1C(=O)OCCCOC(=O)c1c(OC)cccc1OC	NALP1 yeast inh 28
OC1(c2ccc3c(c2)OCO3)CCN(Cc2ccccn2)CC1	NALP1 yeast inh 30
CC(=O)Nc1c2c(nn1-c1cccc(Cl)c1)CS(=O)(=O)C2	none
COc1ccc(-c2cn3nc(SCC(=O)NCC4CCCO4)ccc3n2)cc1 (centres undefined)	none
COC(=O)C(=O)/C=C(\O)c1c(C)cc(C)cc1C	none (no result: NALP1 yeast inh)
Cc1ccc(/C=N/Nc2ccnc3cc(Cl)ccc23)c(C)c1	NALP1 yeast inh 60
CCc1ccc(N=CC2=C(O)CC(c3ccco3)CC2=O)cc1 (centres undefined)	NALP1 yeast inh 38
COc1ccc(C2c3[nH]c4ccccc4c3CCN2CCCn2cccn2)c(C)c1C (centres undefined)	NALP1 yeast inh 51
CN(C)C(=O)c1ccc(NC(=O)CN2C(=O)NC3(CCCc4ccccc43)C2=O)cc1 (centres undefined)	none (no result: NALP1 yeast inh)
O=C(Nc1ccc(Cl)cn1)Nc1ccc(Cl)cn1	NALP1 yeast inh 30
Clc1ccccc1CN1CCN(CCCc2ccccc2)CC1	NALP1 yeast inh 22 (no result: NLRP3 yeast inh, TIM10 inh, tim10-1 inh, tim23-1 inh)
Cc1c(NC(=O)C(C)Sc2n[nH]c(N)n2)c(=O)n(-c2ccccc2)n1C (centres undefined)	NALP1 yeast inh 38
Cc1ccc(S(=O)(=O)ON2C(=O)c3ccccc3C2=O)c(C)c1	none (no result: NLRP3 yeast inh, TIM10 inh, tim10-1 inh, tim23-1 inh)
COc1ccc(-n2cc(CN(C)CCO)c(-c3cccc(F)c3)n2)cc1	NALP1 yeast inh 24
COc1ccc(CCN2CC(C(=O)NC3CCCCC3)CC2=O)cc1OC (centres undefined)	none
CC[C@@H]1C(c2ccccc2)=NN(c2ccccc2)[C@H]1C(=O)N1CCOC1=O	none (no result: NLRP3 yeast inh, NALP1 yeast inh)
O=C(C1CCCN(c2ncnc3c2nc2n3CCCCC2)C1)N1CCN(c2ccccc2F)CC1 (centres undefined)	none
COc1ccc(/C=N/NS(=O)(=O)c2ccc(F)cc2)cc1CN1CCSCC1	NALP1 yeast inh 30
COc1ccc(-c2cc3ccccc3[nH]2)cc1	none
CCc1nc(N2CCCCC2C(=O)O)c2oc3ccccc3c2n1 (centres undefined)	none
O=[N+]([O-])c1cccc(-n2nnnc2CN2CCCC2)c1	none
Cc1ccc(OC(C)C(=O)N(Cc2cccs2)C2CCS(=O)(=O)C2)cc1C (centres undefined)	none (no result: NALP1 yeast inh)
Cc1cccc(CN2CCSCC2)c1	none
Cc1cnc(NC(=O)c2cccs2)s1	NALP1 yeast inh 34
Cc1ccc(C(=O)c2coc3cc([N+](=O)[O-])c(O)c([N+](=O)[O-])c23)cc1	none
O=C1/C(=C/c2ccc([N+](=O)[O-])cc2)C=C(c2ccccc2)N1c1ccccc1	none
Cc1ccccc1Nc1cc(C)c2c(O)cccc2n1	NALP1 yeast inh 56
CCCCCCn1ccc(=N)cc1	none
COc1cccc(-c2nnc3sc(C4CCCCC4)nn23)c1	NALP1 yeast inh 36.8
COc1ccc(CNCC(O)(c2ccccc2)c2ccc(Cl)cc2)cc1 (centres undefined)	NALP1 yeast inh 57
CCOC(=O)[C@@H]1[C@H]2COc3ccc(Br)cc3[C@@H]2N2C(=O)N(c3ccccc3)C(=O)[C@@]12C	none
CCc1ccc(/C=N/NC(=O)c2cc(-c3ccccc3OC)nc3ccccc23)s1	none
OC(COc1ccc2ccccc2c1)CN1CCN(c2ccc(F)cc2)CC1 (centres undefined)	NALP1 yeast inh 44
Cc1ccc(SCCC(=O)Nc2cccc(N(C)S(C)(=O)=O)c2)cc1	none
CCOc1ccc(-c2c(C(=O)N/N=C/c3cccc(Br)c3)nnn2-c2nonc2N)cc1	NALP1 yeast inh 37
CCNS(=O)(=O)c1ccc(CCC(=O)NCc2ccc(C)cc2)cc1	none
COCCNC(=S)N(c1ccccc1)C(C)C	NALP1 yeast inh 40
O=C(c1ccc(CS(=O)Cc2cccc(Cl)c2)o1)N1CCN(C2CCCCC2)CC1 (centres undefined)	none
Cc1cc(OCCCCCn2ccnc2)cc(C)c1Cl	NALP1 yeast inh 26.0
CC(OC(=O)C1=COCCO1)C(=O)Nc1ccc(Oc2ccccc2)cc1 (centres undefined)	NALP1 yeast inh 36.1
NNC(=S)NCc1cccnc1	NALP1 yeast inh 74
CCOc1ccc2c(c1)C(c1cccs1)=NNC(c1cccnc1)=N2	NALP1 yeast inh 30
O=C(CSc1cccc[n+]1[O-])Nc1ccccc1C(F)(F)F	none (no result: NALP1 yeast inh)
CCn1c(SCC(=O)N2CCCC(C)C2)nnc1-c1ccc(S(=O)(=O)N2CCN(C)CC2)cc1 (centres undefined)	NALP1 yeast inh 35
OC(CNCCC(c1ccccc1)c1ccccc1)COc1ccccc1 (centres undefined)	NALP1 yeast inh 33
CCS(=O)(=O)c1nc(S(=O)(=O)c2ccc(Cl)cc2)c(N2CCOCC2)s1	none
NS(=O)(=O)c1cccc(NC(=O)COC(=O)CCc2ccccc2)c1	none
CCOc1cc(-c2nc(-c3ccncc3)no2)cc(OCC)c1OCC	NALP1 yeast inh 22.0
O=C(N/C(=C/c1ccco1)C(=O)N1CCCC1)c1cccs1	none
NC1=NC(=O)C(Cc2ccc(OC(F)(F)F)cc2)S1 (centres undefined)	none
O=C(COC(=O)c1cccs1)Nc1cccc(Cl)c1	none (no result: NALP1 yeast inh)
CC(=O)N1CCN(Cc2nc3cc(NC(=O)Nc4ccccc4)ccc3n2C)CC1	none
CCC(c1nnnn1C(C)(C)CC)N(CCCO)Cc1cc2cc(C)cc(C)c2[nH]c1=O (centres undefined)	NALP1 yeast inh 35 (no result: NLRP3 yeast inh, TIM10 inh, tim10-1 inh, tim23-1 inh)
CCOC(=O)Cn1c(=O)oc2cc(S(=O)(=O)NCCC(C)C)ccc21	NALP1 yeast inh 41
CC1CCCN(C(=O)CCNS(=O)(=O)c2ccc3c(c2)oc(=O)n3C)C1 (centres undefined)	none
O=S(=O)(Cc1cc(N2CCOCC2)nc(-c2ccccn2)n1)c1ccccc1	NALP1 yeast inh 22.0
CCCc1nn(C)c(C(=O)Nc2cccc(C)c2)c1Cl	NALP1 yeast inh 46
O=C(NN=C1C2CC3CC(C2)CC1C3)c1cccs1	NALP1 yeast inh 41
